Compound activity: PubChem, several laboratories
Only some compounds are listed: those with a hit (about 28% of all), similar ones and a draw of the others.
CYP2C19 activ – activators of human cytochrome P450 2C19; activation factor at 5 µM; AID 1025; P33261; 96,000 tested, under 10 active; recombinant CYP2C19, luciferin-H EGE luminescence; stronger effect = higher value; 0 = fully inhibited enzyme, 1 = untreated enzyme;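 active = activation factor of at least 2 at 5 µM in the primary screen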
Target sequence (P33261 whole entry, looked up): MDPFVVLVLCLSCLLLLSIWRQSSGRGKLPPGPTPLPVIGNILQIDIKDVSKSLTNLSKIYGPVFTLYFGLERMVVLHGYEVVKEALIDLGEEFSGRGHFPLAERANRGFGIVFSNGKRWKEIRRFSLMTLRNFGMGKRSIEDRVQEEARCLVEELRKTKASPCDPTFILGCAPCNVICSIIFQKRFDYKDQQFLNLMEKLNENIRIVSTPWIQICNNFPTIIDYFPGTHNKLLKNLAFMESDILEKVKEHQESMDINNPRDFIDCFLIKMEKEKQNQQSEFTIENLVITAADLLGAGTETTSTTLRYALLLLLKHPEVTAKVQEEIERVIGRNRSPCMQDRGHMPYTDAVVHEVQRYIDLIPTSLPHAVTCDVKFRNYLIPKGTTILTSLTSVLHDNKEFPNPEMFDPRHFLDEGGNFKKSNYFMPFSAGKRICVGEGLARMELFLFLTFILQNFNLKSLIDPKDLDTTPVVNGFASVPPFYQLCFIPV
PLK1 PBD inh – blocks phosphopeptide binding to human Plk1 polo box domain; Plk1 PBD phosphopeptide binding, fluorescence polarization; AID 693; inhibition, %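 (tested at about 20 µM)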; P53350; 97,000 tested, 0.13% active; in the data active = inhibition above about 34%, passing the limit was not always enough
CYP2C9 activ – activators of human CYP2C9; P11712; recombinant CYP2C9, luciferin-H conversion, luminescence; stronger effect = higher value; factor 1 = untreated enzyme, 0 = blocked; activation factor at 5 µM; 96,000 tested, 1.4% active;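 active = activation factor of 2 or more for CYP2C9 at a 5 µM dose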
CYP2C19 inhib – inhibitors of human CYP2C19; P33261; CYP2C19 Supersomes, luciferin-H EGE luminescence, 30 min; inhibition, % at 5 µM; 96,000 tested, 21% active;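 active = CYP2C19 inhibition above a set limit at 5 µM in the primary screen, cut at about 50% in these data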
PLK1 inh – inhibitors of human PLK1 kinase | P53350 | recombinant PLK1 kinase, TR-FRET peptide phosphorylation | inhibition, % at 10 µM | 97,000 tested, 0.53% active;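 active = inhibition of 50% or more in the single-concentration screen; inactive = inhibition below 50%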
CYP2C9 inhib – blocks human cytochrome P450 2C9; P11712; CYP2C9 Supersomes, luciferin-H conversion, luminescence; inhibition, % at 5 µM; 96,000 tested, 20% active; AID 777;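 active = blocking of liver enzyme CYP2C9 beyond about 50% at 5 µM, limit read from the data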
A number is an active result; - = inactive; . = no result shown.

SMILES	CYP2C19 activ	PLK1 PBD inh	CYP2C9 activ	CYP2C19 inhib	PLK1 inh	CYP2C9 inhib
COc1ccc(C2(CNC(=O)CCC(=O)O)CCCC2)cc1	-	-	-	-	-	-
CC(C)CCn1nnnc1C(c1ccc(F)cc1)N1CCN(C(=O)c2ccco2)CC1 (stereo not given)	-	-	-	63	-	96
C/C(Nc1ccccc1)=C(/C#N)C(N)=O	-	-	-	-	-	-
O=c1cc2c(nn1Cc1ccccc1Cl)-c1ccccc1CC2	-	-	-	95	-	94
O=C(c1ccc(F)cc1)N1C2CCC1CC(O)(c1ccccc1F)C2 (stereo not given)	-	-	-	53	-	-
CCOc1ccc(NC(=O)Cn2nnc(-c3ccccc3NC(=O)C3CC3)n2)cc1	-	-	-	82	-	-
Cc1ccc(S(=O)(=O)N2CCCC2C(=O)Oc2ccccc2)cc1 (stereo not given)	-	-	-	75.3	-	-
COc1ccc(OC)c(N(CC(=O)NCCSc2ccccc2)S(C)(=O)=O)c1	-	-	-	93.7	-	89.6
Nc1nc(CSc2ccccn2)nc(Nc2ccccc2)n1	-	-	-	55	-	52
O=C(CSc1nc(-c2ccccc2)c(-c2ccccc2)[nH]1)NCCN1C(=O)CSC1=O	-	-	-	63.3	-	-
COc1ccc(CNC(=O)C(CCSC)NC(=O)c2ccco2)cc1 (stereo not given)	-	-	-	60	-	-
CC(=O)Oc1cccc(N2C(=O)C3CC=CCC3C2=O)c1 (stereo not given)	-	-	-	-	-	-
COc1ccc(NS(=O)(=O)c2ccc(NS(=O)(=O)c3ccc(C)cc3)cc2)nn1	-	.	-	-	.	66.1
COCCn1nnnc1C(c1ccc(OC)c(OC)c1)N1CCc2ccccc21 (stereo not given)	-	-	-	74.2	-	68.7
CCCCCCc1nc2c(=O)[nH]c3ccccc3c2o1	-	.	-	-	.	-
O=[N+]([O-])c1ccc(NCCNc2ccc(Cl)nn2)cc1	-	-	-	-	-	-
COc1ccc(C(C(=O)NC2CCCCC2)N(CC2CCCO2)C(=O)CNC(=O)c2ccco2)cc1 (stereo not given)	-	-	-	-	-	-
COc1ccc(C(=O)NCCn2cc(SCC(=O)N3CCOCC3)c3ccccc32)cc1	-	-	-	-	-	-
CC(C)c1ccc(OCC(=O)Nc2cccc3c2CCCC3)cc1	-	-	-	-	-	-
CCCN1CCC(N(C)CCc2ccc(OC)c(OC)c2)CC1	-	-	-	-	-	-
O=C(O)c1cccc(N2C(=O)c3cccnc3C2=O)c1	-	-	-	-	-	-
CCN(CC)S(=O)(=O)c1ccc2c(c1)nc(SCn1nnc3ccccc3c1=O)n2CC	-	-	-	-	-	68
CCn1c(O)c(/C=N/N=C/c2ccccc2)c2ccc(C3=NNC(=O)CC3)cc21	-	-	-	-	-	64
COC(=O)c1cccnc1-n1c(=O)c2cccnc2n(Cc2ccc(Cl)cc2)c1=O	-	-	-	58.7	-	-
CC1(c2ccccc2)CC(C)(C)N(C(=O)C2CCCO2)c2ccccc21 (stereo not given)	-	-	-	77	-	66
SMILES	CYP2C19 activ	PLK1 PBD inh	CYP2C9 activ	CYP2C19 inhib	PLK1 inh	CYP2C9 inhib
Cc1ccc(O)c(-c2cc(C(=O)Nc3ccc(S(=O)(=O)N4CC(C)OC(C)C4)cc3)[nH]n2)c1 (stereo not given)	-	-	-	-	-	-
CCCc1nnc(NC(=O)Cn2cnc3ccccc3c2=O)s1	-	-	-	-	-	-
Cc1ccc(NC(=O)N2CCC(C(=O)NCC(C)C)CC2)cc1	-	-	-	-	-	-
Cc1ccccc1NC(=O)CSc1[nH]c(=O)cc(C)c1C#N	-	-	-	63	-	81
COC(=O)CC(N)c1ccc(OC)c2ccccc12 (stereo not given)	-	-	-	-	-	-
CCN(CC(=O)Nc1ccccc1C(=O)OC)S(=O)(=O)c1ccccc1	-	-	-	80	-	-
c1ccc(-c2onc3cc4c(cc23)OCCO4)cc1	-	.	-	50	.	54
O=C(CSc1nnc(Cc2cccs2)n1Cc1ccco1)Nc1ccc(Cl)cc1Cl	-	-	-	-	-	62
NS(=O)(=O)c1ccc(CCNC(=O)c2cccnc2)cc1	.	-	.	.	-	.
CCn1c(Sc2nc(C)nc3scc(-c4cccs4)c23)n[nH]c1=O	-	-	-	57	-	58
CSc1cccc(NC(=O)CN(C)S(=O)(=O)c2ccccc2)c1	-	-	-	86	-	-
COc1ccc(-c2cc3nc(C)cc(N)n3n2)cc1	-	-	-	77	-	-
O=C(O)CSc1nc2ccccc2o1	-	-	-	-	-	-
CSc1nnc(Cn2c(=O)sc3ccccc32)n1-c1ccccc1	-	-	-	53	-	-
O=C(O)C1C2C=CC(O2)C1C(=O)NCCCn1ccnc1 (stereo not given)	-	-	-	-	-	-
C/C(Cn1nnc([N+](=O)[O-])n1)=N\NC(=O)c1ccccc1Cl	-	-	-	-	-	-
COCCn1nnnc1C(c1ccccc1OC)N1CCc2ccccc2C1 (stereo not given)	.	-	.	.	-	.
CCOC(=O)CSc1nc2ccccc2n1CC(=O)N(C(C)C)C(C)C	-	-	-	-	-	-
CC1(C)Cc2c(ccc3ccccc23)/C(=C/C#N)N1	-	-	-	-	-	-
Cc1nccn1CC(=O)O	-	.	-	-	.	-
COC(=O)c1ccccc1NC(=O)CSc1nc(NC(=O)c2ccccc2)c2c(C)c(C)oc2n1	-	-	-	69	-	87
CCNS(=O)(=O)c1cc(OC)ccc1OC	-	-	-	85.2	-	89.6
CN(C)CCCOc1ccc(C(C)(C)c2ccccc2)cc1	-	-	-	-	-	-
COc1cc2c(cc1NC(=O)c1cccnc1)oc1ccccc12	-	-	-	-	-	-
CCOC(=O)Cc1csc(SCC(=O)/C(C#N)=C(\C)N)n1	-	-	-	95	-	-
Cc1ccc(CN2CCN(C(=O)C3CCC3)CC2)cc1	.	-	.	.	-	.
O=C(C(NS(=O)(=O)c1cccs1)c1ccccc1)N1CCN(c2ccccc2)CC1 (stereo not given)	-	-	-	54	-	-
O=C(NCc1ccco1)c1cc2nc(-c3cccs3)cc(C(F)(F)F)n2n1	-	-	-	-	-	56
CCOc1cc(/C=N\NC(=O)c2ccc(NC(=O)C(C)(C)C)cc2)ccc1OC(=O)c1ccc(C)cc1	-	-	-	-	-	-
